In test [1] the test system is Plasmodium falciparum Sir2 (PF13_0152, Sir2A). The test is described as follows: Plasmodium falciparum Sir2A binding compounds – biochemical, small-molecule microarray, 635 nm fluorescence, primary screen (AID 1098).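 Note: score merges spot fluorescence intensity with its signal-to-noise ratio.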 The following applies: fluorescence 635 nm, higher = more signal.
Test [2] in a line: probe aDKK1 binding to arrayed compounds – biochemical, biotinylated probe, 635/667 nm fluorescence, primary screen (AID 1099).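 Note: score merges 667nm spot fluorescence with signal to noise across triplicate slides.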 The following applies: small-molecule microarray, higher = more signal.
A short description of test [3]: probe aCHRDL2 binding to arrayed compounds – biochemical, biotinylated probe, 635/667 nm fluorescence, primary screen (AID 1100). The following applies: small-molecule microarray, higher = more signal.
Test [4] is described as follows: change in splice reporter luminescence, either direction, cell-based, HEK293, spliceosome inhibition project, primary screen (AID 1101).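 Note: HEK293 cells carrying a splicing-competent luciferase reporter gene; test concentration not given here.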 The following applies: HEK293 splicing luciferase reporter, 24 h, higher = more signal, called active from +8 up or from −8 down. On the technique in general: A reporter such as luciferase makes a cellular process visible.
Test [5] has as its target Fibroblast growth factor 10 (Homo sapiens) (UniProt O15520). As to the kind of experiment: compounds binding fibroblast growth factor 10 – biochemical, small-molecule microarray, 635 nm fluorescence, primary screen (AID 1102). The following applies: FGF10 binding, fluorescence 635 nm, higher = more signal.
Test [6] has as its system glycogen synthase kinase-3 (GSK3A per assay name; protocol says GSK3B). As to the kind of experiment: compounds binding glycogen synthase kinase-3 – biochemical, small-molecule microarray, 635 nm fluorescence, GSK3A, primary screen (AID 1103). Note: the record names both GSK3A and GSK3B. The following applies: fluorescence 635 nm, higher = more signal.
In test [7] the target is Epidermal growth factor receptor (Homo sapiens) (UniProt P00533). The test is described as follows: compounds binding epidermal growth factor receptor – biochemical, small-molecule microarray, 635 nm fluorescence, primary screen (AID 1104).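 Note: score merges 667 nm emission intensity with spot signal to noise over triplicate slides.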 The following applies: EGFR binding, higher = more signal.
Test [8] addresses Follistatin-related protein 3 (Homo sapiens) (UniProt O95633). The test is described as follows: compounds binding follistatin-related protein 3 – biochemical, small-molecule microarray, 635 nm fluorescence, primary screen (AID 1105).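 Note: score merges emission near 667 nm and signal to noise per printed spot across three slides.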 The following applies: FSTL3 binding, higher = more signal.
In test [9] the target is Dickkopf-related protein 1 (Homo sapiens) (UniProt O94907). The test is described as follows: small molecules binding DKK1 protein – biochemical, small-molecule microarray, 635 nm fluorescence scan, primary screen (AID 1106).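 Note: score merges emission near 667 nm with signal to noise over three replicate slides.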 The following applies: higher = more signal.
In test [10] the test system is Inhibin beta A chain (activin A). As to the kind of experiment: small molecules binding activin A – biochemical, small-molecule microarray, 635 nm fluorescence scan, primary screen (AID 1107).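 Note: mouse activin A protein probed at 4.33 µg/mL on printed slides; score merges bound-protein fluorescence near 667 nm with spot signal-to-noise.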 The following applies: INHBA, higher = more signal.
The test system of test [11] is Human papillomavirus type 1a protein E7 (residues 44-93). The test is described as follows: small molecules binding HPV E7 44-93 – biochemical, small-molecule microarray, residues 44-93, 635 nm fluorescence, primary screen (AID 1108).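 Note: E7 fragment applied at 1 µg/mL in TBST for 1 h at 4 C; score combines spot fluorescence with its signal to noise ratio.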 The following applies: fluorescence 635 nm, higher = more signal.
Test [12] can be described thus: hepatitis C replication reporter changes, two-sided – Huh7 cells, luciferase reporter, HCV replication inhibitor project, primary screen (AID 1109).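 Note: huh7 hepatoma cells harbouring a luciferase neomycin HCV replicon reporter; luciferase luminescence as measure of HCV replicon replication; test concentration not given here.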 The following applies: Huh7 HCV replicon luciferase reporter, 48 h; higher = more signal.
The target in test [13] is Left-right determination factor 2 (Homo sapiens) (UniProt O00292). The test is described as follows: small molecules binding LEFTY2 protein – biochemical, small-molecule microarray, 635 nm fluorescence scan, primary screen (AID 1110). The following applies: higher = more signal.
The target of test [14] is Calmodulin-1 (Homo sapiens) (UniProt P0DP23). As to the kind of experiment: small molecules binding calmodulin-1 with EGTA – biochemical, small-molecule microarray, Cy5-labelled CALM1, profiling panel (AID 1111).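 Note: labelled calmodulin applied in Tris saline Tween buffer holding calcium plus EGTA and DTT.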 The following applies: Cy5-CALM1 binding fluorescence, higher = more signal.
Test [15] has the same target. The test is described as follows: small molecules binding Ca-loaded calmodulin-1 – biochemical, small-molecule microarray, Cy5-labelled CALM1, plus calcium, artefact control for SMM control-protein annotation, profiling panel (AID 1112).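 Note: score merges spot fluorescence with signal to noise from triplicate slides.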 The following applies: Cy5-CALM1 binding fluorescence, higher = more signal.
Test [16] in a line: probe aWnt5a binding to arrayed compounds – biochemical, biotinylated probe, 635/667 nm fluorescence, primary screen (AID 1113).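 Note: score merges 667 nm fluorescence intensity with signal-to-noise per printed feature.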 The following applies: small-molecule microarray, higher = more signal.
Test [17] can be described thus: probe aShh binding to arrayed compounds – biochemical, biotinylated probe, 635/667 nm fluorescence, primary screen (AID 1114).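 Note: probe is biotin-labelled aShh protein from a stem cell growth factor screen; measures binding of labelled protein to compounds printed on the slide; score merges feature fluorescence at 667 nm with signal-to-noise.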 The following applies: small-molecule microarray, higher = more signal.
The nature of test [18]: probe aNog binding to arrayed compounds – biochemical, biotinylated probe, 635/667 nm fluorescence, primary screen (AID 1115).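 Note: probe is biotinylated aNog protein used at 0.15 µg/mL for 1 h at 4 C; z-score combines 667 nm fluorescence of each spot with its signal to noise.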 The following applies: small-molecule microarray, higher = more signal.
Test [19] addresses Torsin-1A-interacting protein 1 (Homo sapiens) (UniProt Q5JTV8). As to the kind of experiment: compound microarray binding of lysate hLAP1 – cell lysate, small-molecule microarray, COS7 lysate, 635/667 nm fluorescence, primary screen (AID 1116). The following applies: 635 nm fluorescence, higher = more signal.
Test [20] has as its target Alpha-bungarotoxin (Bungarus multicinctus) (UniProt P60615). The test is described as follows: compounds binding labelled alpha-BTX control protein – biochemical, small-molecule microarray, Alexa647 label, 635/667 nm fluorescence, artefact control for SMM control protein annotation, profiling panel (AID 1117). The following applies: alpha-BTX-A647 binding fluorescence, higher = more signal.

Active and inactive are the calls of the source.

Composite z-score and z-score data for six molecules are collected here from PubChem BioAssay.

Torsin-1A-interacting protein 1 (Homo sapiens), sequence (Q5JTV8 whole entry, looked up): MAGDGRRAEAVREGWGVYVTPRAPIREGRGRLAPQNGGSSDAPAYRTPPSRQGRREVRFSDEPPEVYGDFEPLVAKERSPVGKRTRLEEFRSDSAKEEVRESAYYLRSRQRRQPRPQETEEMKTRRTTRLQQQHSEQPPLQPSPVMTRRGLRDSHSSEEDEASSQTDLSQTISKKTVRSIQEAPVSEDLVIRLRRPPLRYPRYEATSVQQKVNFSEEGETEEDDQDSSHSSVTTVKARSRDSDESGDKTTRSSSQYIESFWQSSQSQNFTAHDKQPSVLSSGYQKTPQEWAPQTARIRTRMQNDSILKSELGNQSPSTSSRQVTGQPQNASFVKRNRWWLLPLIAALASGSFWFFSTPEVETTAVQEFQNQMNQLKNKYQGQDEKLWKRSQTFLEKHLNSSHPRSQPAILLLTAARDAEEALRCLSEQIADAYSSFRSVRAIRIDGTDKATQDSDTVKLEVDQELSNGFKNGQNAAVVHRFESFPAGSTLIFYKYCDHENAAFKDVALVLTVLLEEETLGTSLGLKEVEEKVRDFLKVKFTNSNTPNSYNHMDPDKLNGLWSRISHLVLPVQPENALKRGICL
Left-right determination factor 2 (Homo sapiens), sequence (O00292 whole entry, looked up): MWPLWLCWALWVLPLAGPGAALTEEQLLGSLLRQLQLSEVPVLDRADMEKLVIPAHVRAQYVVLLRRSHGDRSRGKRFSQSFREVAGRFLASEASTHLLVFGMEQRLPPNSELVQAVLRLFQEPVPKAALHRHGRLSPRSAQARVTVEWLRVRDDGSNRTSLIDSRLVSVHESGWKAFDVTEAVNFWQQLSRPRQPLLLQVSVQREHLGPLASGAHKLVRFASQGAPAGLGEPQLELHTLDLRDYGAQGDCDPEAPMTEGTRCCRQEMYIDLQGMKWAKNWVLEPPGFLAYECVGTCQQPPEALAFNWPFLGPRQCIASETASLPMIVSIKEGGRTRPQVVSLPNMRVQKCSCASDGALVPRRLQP
Dickkopf-related protein 1 (Homo sapiens), sequence (O94907 whole entry, looked up): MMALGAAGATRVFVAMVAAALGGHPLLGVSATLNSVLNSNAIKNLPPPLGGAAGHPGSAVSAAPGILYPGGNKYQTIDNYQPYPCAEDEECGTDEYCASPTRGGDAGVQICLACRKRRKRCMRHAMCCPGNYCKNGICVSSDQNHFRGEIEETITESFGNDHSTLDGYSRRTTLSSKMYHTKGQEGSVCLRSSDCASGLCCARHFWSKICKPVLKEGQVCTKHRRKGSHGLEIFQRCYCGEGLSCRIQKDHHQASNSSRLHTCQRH
Epidermal growth factor receptor (Homo sapiens), sequence (P00533 whole entry, looked up): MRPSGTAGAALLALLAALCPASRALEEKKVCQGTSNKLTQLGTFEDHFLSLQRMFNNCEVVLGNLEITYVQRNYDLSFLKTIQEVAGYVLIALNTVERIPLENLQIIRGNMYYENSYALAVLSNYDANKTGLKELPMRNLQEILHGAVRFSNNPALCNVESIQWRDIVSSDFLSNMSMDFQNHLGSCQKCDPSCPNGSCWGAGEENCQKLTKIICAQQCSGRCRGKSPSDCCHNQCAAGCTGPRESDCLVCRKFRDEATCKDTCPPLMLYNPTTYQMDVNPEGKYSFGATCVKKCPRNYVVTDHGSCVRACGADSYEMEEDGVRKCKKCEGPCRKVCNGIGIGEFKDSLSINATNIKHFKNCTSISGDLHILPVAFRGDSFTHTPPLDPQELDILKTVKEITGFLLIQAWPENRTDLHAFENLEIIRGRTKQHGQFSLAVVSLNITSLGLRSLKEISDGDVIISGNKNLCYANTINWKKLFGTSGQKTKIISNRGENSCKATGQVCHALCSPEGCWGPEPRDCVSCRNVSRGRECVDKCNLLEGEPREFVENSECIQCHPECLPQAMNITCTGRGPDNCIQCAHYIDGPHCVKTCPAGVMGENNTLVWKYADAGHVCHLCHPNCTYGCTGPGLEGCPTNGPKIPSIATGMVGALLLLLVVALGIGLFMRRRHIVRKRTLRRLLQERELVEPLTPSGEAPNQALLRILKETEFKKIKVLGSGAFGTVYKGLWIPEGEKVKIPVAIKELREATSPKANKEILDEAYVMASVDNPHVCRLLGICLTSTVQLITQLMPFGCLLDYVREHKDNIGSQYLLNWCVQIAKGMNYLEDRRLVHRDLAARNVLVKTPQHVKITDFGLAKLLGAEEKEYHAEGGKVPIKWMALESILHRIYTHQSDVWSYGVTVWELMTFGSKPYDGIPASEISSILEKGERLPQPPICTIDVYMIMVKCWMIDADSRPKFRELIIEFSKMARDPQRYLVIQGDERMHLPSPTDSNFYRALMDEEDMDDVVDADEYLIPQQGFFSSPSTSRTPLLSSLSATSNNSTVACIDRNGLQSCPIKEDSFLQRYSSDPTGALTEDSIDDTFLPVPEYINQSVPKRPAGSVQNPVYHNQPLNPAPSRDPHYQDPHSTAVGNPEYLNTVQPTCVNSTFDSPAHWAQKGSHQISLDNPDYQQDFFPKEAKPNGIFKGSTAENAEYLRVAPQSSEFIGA
Follistatin-related protein 3 (Homo sapiens), sequence (O95633 whole entry, looked up): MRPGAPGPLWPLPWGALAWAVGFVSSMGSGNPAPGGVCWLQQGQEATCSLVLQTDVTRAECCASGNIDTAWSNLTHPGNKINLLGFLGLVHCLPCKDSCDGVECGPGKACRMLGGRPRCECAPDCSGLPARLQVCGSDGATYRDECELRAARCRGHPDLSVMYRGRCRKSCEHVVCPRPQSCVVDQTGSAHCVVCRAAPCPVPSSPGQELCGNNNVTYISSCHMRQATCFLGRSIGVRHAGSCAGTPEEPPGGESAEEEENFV
Fibroblast growth factor 10 (Homo sapiens), sequence (O15520 whole entry, looked up): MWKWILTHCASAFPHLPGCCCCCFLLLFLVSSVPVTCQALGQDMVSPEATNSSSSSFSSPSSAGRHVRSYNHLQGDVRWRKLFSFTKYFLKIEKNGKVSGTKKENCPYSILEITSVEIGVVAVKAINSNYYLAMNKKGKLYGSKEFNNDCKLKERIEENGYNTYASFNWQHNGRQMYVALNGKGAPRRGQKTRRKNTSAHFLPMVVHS
Alpha-bungarotoxin (Bungarus multicinctus), sequence (P60615 whole entry, looked up): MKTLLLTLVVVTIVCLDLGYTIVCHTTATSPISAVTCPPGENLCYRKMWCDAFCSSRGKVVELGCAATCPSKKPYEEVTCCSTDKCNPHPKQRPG

For the molecule `CC=CC1=C(CO)[C@H](O)[C@H]2O[C@H]2[C@H]1O`, the composite z-score in test [1] is 0.412; in [2], -0.346; in [3], -0.786; in [5], 0.805; in test [6] it was 1.23; in test [7] it was 0.393. Moreover, the composite z-score is 0.578 in [8]; 1.07 in test [9]; -0.047 in test [10]; 0.598 in test [11]; 0.827 in [13]; -0.381 in test [14]. Besides, the composite z-score was -1.02 in [15]; -0.0758 in [16]; -0.304 in test [17]; -0.309 in [18]; -0.134 in [19]; -0.0092 in test [20]. The z-score is -0.383 (inactive) in test [4] and -0.956 in test [12].
Consider `COC(=O)[C@@H]1CCCN1C(=O)[C@@H](C)CO`, for which the composite z-score in test [1] was 0.42; in test [2], -0.0908; in test [3], -0.445; in [5], 0.601; in [6], 1.24; in test [7], 0.524. For the same molecule, the composite z-score in test [8] is 0.592; in [9] it was 0.547; in [10] it was -0.198; in test [11], 0.946; in test [13] it was 0.344; in test [14] it was 0.49. The composite z-score in test [15] is 0.0051; in [16] it was -0.0566; in test [17], -0.2; in [18], 0.141; in [19] it was 0.451; in [20], 1.13. The z-score is -0.74 (inactive) in [4] and 0.868 in test [12].
Take `COCCCNC(=O)[C@]1(CCC(=O)OC(C)(C)C)N=C(c2ccc(OCCCO)cc2)O[C@@H]1c1ccccc1N=[N+]=[N-]`: the composite z-score in test [1] is 1.31; in test [2], 0.314; in test [3], 0.999; in test [5] it was 1.29; in test [6], 1.33; in test [7], 0.287. Further, the composite z-score in [8] was 1.06; in test [9], 0.0998; in test [10], 0.772; in test [11], 1.45; in test [13] it was 0.197; in test [14] it was 1.88. Besides, the composite z-score was found to be 0.671 in test [15]; 0.183 in [16]; 0.0948 in [17]; 1.56 in [18]; 1.21 in test [19]; 1.64 in [20]. Moreover, the z-score in [4] was -1.14 (inactive); in test [12], 0.971.
As to `C#CCCCON=C1C[C@@H](O)[C@@H](O)[C@@H]2[C@@H]3C(=O)N(c4cccc(Oc5ccccc5)c4)C(=O)[C@@H]3CC[C@@H]12`, the composite z-score was 0.632 in test [1]; -0.178 in test [2]; 0.0505 in [3]; 0.985 in test [5]; 0.548 in test [6]; 0.213 in test [7]. Further, the composite z-score in test [8] was 0.802; in test [9], -0.0498; in [10] it was -0.211; in [11] it was 1.3; in test [13], 0.159; in test [14], 0.298. Also, the composite z-score in test [15] is -0.285; in test [16], -0.0808; in test [17], -0.0709; in [18] it was -0.183; in [19], 0.0847; in test [20] it was 0.724. Further, the z-score in [4] is -0.417 (inactive); in test [12], -0.497.
`[N-]=[N+]=NCc1ccccc1C[C@]1(C(=O)NCc2ccccc2)N=C(c2ccc(OCCCO)cc2)O[C@H]1c1ccccc1N=[N+]=[N-]`: the composite z-score was 1.3 in [1]; 0.658 in [2]; 1.09 in test [3]; 0.856 in [5]; 1.12 in [6]; -0.463 in test [7]. Besides, the composite z-score was 0.188 in test [8]; -0.678 in test [9]; -0.222 in test [10]; 0.878 in test [11]; -0.612 in test [13]; 1.35 in [14]. Moreover, the composite z-score in test [15] was 0.743; in test [16], 0.0068; in [17], 0.162; in [18], -0.716; in [19], 0.855; in test [20], 0.947. For the same molecule, the z-score in test [4] is 0.00592 (inactive); in test [12] it was -2.05.
For the molecule `Cc1cc(C)c(-c2cc([C@H](C)ON=C3[C@H]4CCn5c(=O)n(-c6ccccc6)c(=O)n5[C@H]4[C@H](O)[C@@H]4O[C@H]34)on2)c(C)c1`, the composite z-score is 0.167 in test [1]; -0.255 in [2]; -0.48 in test [3]; 0.501 in [5]; 0.253 in test [6]; 0.377 in [7]. Also, the composite z-score is 0.801 in test [8]; 0.88 in test [9]; -0.0289 in test [10]; 0.548 in test [11]; 0.59 in test [13]; 0.0681 in test [14]. In addition, the composite z-score in [15] is -0.386; in [16] it was 0.0559; in [17], 0.184; in [18], -0.0554; in test [19] it was 0.441; in test [20], 0.322. In addition, the z-score in test [4] was 2.01 (inactive); in test [12], -4.92.
